Molecules are shown by their SMILES. Screen size: about 16,000 compounds; about 5,100 (32%) were called active. Another 25% or so got no clear call; they are omitted. The list shows a part of the results. A number with no mark means an inactive call. Calls come from the whole dose curve; as a rule, active = well fitted curve in the direction sought with a large enough effect; inconclusive = small, poorly fitted or top-dose-only effect, or effect the other way; inactive = no such curve, though single readings can be large or run the other way.
% is set by controls: 0 for no effect and ±100 for the full control effect.

The target of the experiment is Cytochrome P450 3A4 (Homo sapiens) (UniProt P08684). Briefly: Cytochrome panel assay with activity outcomes. The note with it: recombinant CYP, pro-luciferin dealkylation, luminescence, p450-cyp3a4; series mostly up to 57.1 µM.
Sequence of Cytochrome P450 3A4 (Homo sapiens) (P08684 whole entry, looked up): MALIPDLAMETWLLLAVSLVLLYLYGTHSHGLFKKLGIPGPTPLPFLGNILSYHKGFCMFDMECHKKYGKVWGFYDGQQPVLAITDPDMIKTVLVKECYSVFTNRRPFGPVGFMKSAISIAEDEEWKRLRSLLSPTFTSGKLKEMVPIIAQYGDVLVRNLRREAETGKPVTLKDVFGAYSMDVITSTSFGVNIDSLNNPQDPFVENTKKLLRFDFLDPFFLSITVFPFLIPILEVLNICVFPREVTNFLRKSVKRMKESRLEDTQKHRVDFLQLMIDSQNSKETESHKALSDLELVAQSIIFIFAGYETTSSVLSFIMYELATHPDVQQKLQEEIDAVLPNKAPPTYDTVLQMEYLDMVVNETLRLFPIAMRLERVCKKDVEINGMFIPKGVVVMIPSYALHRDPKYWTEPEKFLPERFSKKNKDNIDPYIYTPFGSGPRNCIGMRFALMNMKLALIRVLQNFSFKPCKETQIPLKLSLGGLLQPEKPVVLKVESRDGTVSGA
`COc1ccccc1-c1ccc2ncnc(N3CCOCC3)c2c1`: the AC50 (commonly the concentration at which the activity in the assay is half-maximal) is 6.31 µM (active).

For `Cc1ccc(NC(=O)N/C=C/c2ccc(Cl)cc2)cc1`, the AC50 was 0.0501 µM (active).

For the molecule `Cc1ccc(C(=O)N/C(=C\c2ccc([N+](=O)[O-])cc2)C(=O)NCCc2ccccc2)cc1`, the AC50 is 0.282 µM (active). For the molecule `CCN1C(=O)[C@H]2[C@H]3[C@H](O)[C@H](O)C/C(=N/O[C@@H]4O[C@@H](COC(C)=O)[C@@H](OC(C)=O)[C@@H](OC(C)=O)[C@H]4OC(C)=O)[C@H]3CC[C@@H]2C1=O`, the activity, negative = inhibition was -8.67% [at 11.4 µM]. On to `CC(C)(C)C(=O)NC(c1ccc(Cl)cc1)[C@]1(C)C[C@H]1C1CCCCC1` (some centres not stated), for which the AC50 was 12.6 µM (active).

Turning to `CC(=O)Nc1cccc(C(=O)OCc2ccc(C(=O)Oc3ccc(Cl)cc3)cc2)c1`, the AC50 result was “inactive”. Take `COC(=O)[C@@H]1CC[C@H](C)[C@@H](c2ccc(C)cc2)N1C(=O)c1ccc(/C=N\OC[C@@H](C)[C@H](OCc2ccccc2)C(C)C)cc1`: the AC50 was 3.98 µM (active). Same read-out and setting: for `COc1ccccc1N1CCN(CCCCN2C(=O)CCC2=O)CC1` the value was “inactive”; for `COc1cc(CC(=O)O)ccc1O`, “inactive”. For the molecule `O=C(O)NCc1ccccc1` (tested in a mixture with another compound), the activity, negative = inhibition is -3.33% [at 11.4 µM].

`O=C(NNC(=S)Nc1ccccc1)C1CC1`: the AC50 result was “inactive”. Still for that read-out and setting: the same measure for `CC(=O)NCCNc1ncncc1-c1ccc(N(C)C)cc1`: 2 µM (active); for `O=C(/C=C/c1ccc(Cl)cc1)NCCN1CCOCC1`: “inactive”. With `Nc1ccc(S(=O)(=O)Nc2cnc3ccccc3n2)cc1`, the activity, negative = inhibition was -8.37% [at 11.4 µM]. As to `CC(=O)OC[C@@H]1O[C@@H](O/N=C2/C[C@@H](O)[C@@H](O)[C@@H]3[C@@H]4C(=O)N(Cc5ccccc5)C(=O)[C@H]4CC[C@@H]23)[C@H](OC(C)=O)[C@H](OC(C)=O)[C@@H]1OC(C)=O`, the activity, negative = inhibition was -27.9% [at 11.4 µM]. On to `CCOC(=O)CCN1C(=O)[C@H]2[C@@H]3[C@H](O)C=CC(=O)[C@H]3CC[C@H]2C1=O`, for which the activity, negative = inhibition was -11.5% [at 11.4 µM]. On to `O=C(CN(CC1CCCO1)C(=O)CNS(=O)(=O)c1ccc(Cl)cc1)NCCc1ccccc1` (configuration not stated), for which the AC50 was 11.2 µM (active). Consider `CN(C)c1ncc2ncc(=O)n(CCC#N)c2n1`, for which the AC50 entry is “inactive”. In the case of `CCSC(=N)N`, the AC50 entry is “inactive”. For the molecule `COc1ccc(N2CC(C(=O)Nc3cc(C)on3)CC2=O)cc1` (configuration not stated), the AC50 entry is “inactive”. On to `Cc1nc(SCC(=O)Nc2c(C)n(C)n(-c3ccccc3)c2=O)nc(C)c1C`, for which the activity, negative = inhibition is -4.78% [at 11.4 µM]. Still for that read-out and setting: for `O=C(O)c1cccc2cccc(-c3cccc4cccc(C(=O)O)c34)c12` the value was -5.55% [at 11.4 µM]. Turning to `c1ccc(CSc2nnc(-c3sccc3-n3cccc3)o2)cc1`, the half-maximal activity concentration (AC50) is 15.8 µM (active).

As to `COC(=O)c1c(C)[nH]c(C)c1C(=O)c1ccccc1Cc1ccccc1`, the AC50 was 1 µM (active). Same read-out and setting: the same measure for `COc1cc(C(=O)Nc2ccc(-c3nnc(-c4ccco4)o3)cc2)cc(OC)c1OC`: 7.08 µM (active). Same read-out and setting: the same measure for `O=c1n(CCCN2CCN(c3cccc(Cl)c3)CC2)nc2ccccn12`: “inactive”; for `CCOC(=O)Oc1c(OC)cc(C(=O)O[C@H]2C[C@H]3CN4CCc5c([nH]c6cc(OC)ccc56)[C@@H]4C[C@H]3[C@@H](C(=O)OC)[C@@H]2OC)cc1OC`: “inactive”.

As for `COC(=O)Nc1ccc2[nH]cc(CCNC(C)=O)c2c1`, the AC50 result was “inactive”. Same read-out and setting: the same measure for `O=C(NCc1ccc(Cl)cc1)c1ccc(Cl)cc1[N+](=O)[O-]`: 12.6 µM (active); for `Cc1cc(C)cc(NC(=O)CCc2nc3ccccc3[nH]2)c1`: 2.82 µM (active); for `Cc1ccc(-n2nc3c(c2NC(=O)c2cccs2)CSC3)cc1`: 12.6 µM (active). On the same count and under the same terms, the same measure for `CCCN(C(=O)Cc1nc(N)n[nH]1)C1(C(=O)Nc2ccccc2C)CCCCC1`: 1.12 µM (active); for `N=C(N)SCCc1ccc(OCc2ccc([N+](=O)[O-])cc2)cc1`: “inactive”. The same measure, in the same setting: for `CCc1ccc2c(c1)c(N=NC1=NC(=O)CS1)c(O)n2CC` the value was “inactive”; for `CCC1(c2ccccc2)C(=O)NCNC1=O`, “inactive”.

Consider `O=C(CN1C(=O)NC2(CCCCCC2)C1=O)N1CCN(S(=O)(=O)c2ccc(Cl)cc2)CC1`, for which the AC50 is 6.31 µM (active).

In the case of `O=C1[C@H]2[C@H]3[C@H](O)[C@H](O)C/C(=N/OCc4ccccc4)[C@H]3CC[C@@H]2C(=O)N1Cc1ccc2c(c1)OCO2`, the half-maximal activity concentration (AC50) is 1 µM (active). As to `COc1cccc(Nc2ncc3nc(C)c(=O)n(-c4ccccc4)c3n2)c1`, the AC50 is 15.8 µM (active). On the same count and under the same terms, the same measure for `CC(C)=CCC/C(C)=C/CO/N=C1/C[C@@H](O)[C@@H](O)[C@@H]2[C@@H]3C(=O)N(Cc4ccc5c(c4)OCO5)C(=O)[C@H]3CC[C@@H]12`: 1.58 µM (active); for `Cc1ccc(NC(=O)C2CCN(S(=O)(=O)c3c(C)n[nH]c3C)CC2)nc1`: “inactive”. Still for that read-out and setting: the same measure for `COc1ccccc1OCCOc1ccc(/C=C2/C(=N)N3OC(C)=CC3=NC2=O)cc1OC`: “inactive”; for `O=C1CCCN1CC(O)CS(=O)(=O)c1ccccc1` (configuration not stated): “inactive”; for `N#Cc1cc2nc(O)c(O)nc2cc1[N+](=O)[O-]`: “inactive”. For `CC(C)(O)c1cn(-c2nonc2N)nn1`, the AC50 result was “inactive”. Take `CCCC[S@@](=N)(=O)CC[C@@H](N)C(=O)O`: the AC50 entry was “inactive”. On to `Cc1oc(-c2ccccc2F)nc1CS(=O)(=O)CC(=O)NCCCN(C)C1CCCCC1`, for which the AC50 is 10 µM (active). For the molecule `CC1=C(C(N)=O)C(c2ccccc2)n2nc(-c3ccncc3)nc2N1` (configuration not stated), the AC50 is 11.2 µM (active). On the same count and under the same terms, the same measure for `OC(COCc1ccccc1)Cn1cnc2ccccc21` (configuration not stated): 3.98 µM (active); for `C=CCn1cc(/C=N\NC(=O)c2cc3c(ccc4ccccc43)o2)c2ccccc21`: 10 µM (active); for `CCCCCC(=O)Nc1cc2[nH]c(=O)cc(COC)c2cc1C`: “inactive”.

Regarding `CN(Cc1ccco1)c1cc(-c2cccnc2)ncn1`, the AC50 was 3.16 µM (active). On to `N#Cc1ccc(C(c2nnnn2Cc2ccccc2)N2CCCC2)cc1` (configuration not stated), for which the AC50 was 7.94 µM (active). Still for that read-out and setting: the same measure for `COCCN1C(=O)C(=O)/C(=C(/O)c2cccc(OC)c2)C1c1ccco1` (configuration not stated): “inactive”. For the molecule `C1CCc2c(nc3nnnn3c2NC2CCCC2)C1`, the AC50 entry is “inactive”. On the same count and under the same terms, for `CCCCN(CC)Cc1ccc(CNC(=O)Nc2ccc(OC)cc2OC)o1` the value was 22.4 µM (active).

On to `CNc1oc(C)nc1S(=O)(=O)c1ccc(C)cc1`, for which the AC50 result was “inactive”. For the molecule `O=C(c1n[nH]c(=O)c2ccccc12)N1CCN(C2c3ccccc3-c3ccccc32)CC1`, the AC50 is 11.2 µM (active). On to `COc1ccc(Cc2nnc(NC(=O)Cn3cnc4c3c(=O)n(C)c(=O)n4C)s2)cc1OC`, for which the activity, negative = inhibition is 4.73% [at 2.29 µM].

On to `CCCCN(c1ccccc1)c1ncnc2c1cnn2C`, for which the activity, negative = inhibition is -28% [at 11.4 µM].

As to `CCC(C)C(NS(=O)(=O)c1ccc(C)cc1)C(=O)Oc1ccc2c3c(c(=O)oc2c1)CCC3` (configuration not stated), the AC50 was 7.94 µM (active). On the same count and under the same terms, for `Cn1cc(-c2nc3cncnc3n(CCN)c2=O)c2ccccc21` the value was 12.6 µM (active); for `N[C@H](C(=O)O)c1ccc(O)c(C(=O)O)c1`, “inactive”.

The values above are taken from PubChem BioAssay AID1851 (National Center for Advancing Translational Sciences (NCATS), 2009).
